Source: the supplement of paper PMC7156485
± gives the standard deviation of the averaged measurements.

How the values were obtained:
Conditions in all cases: concentration: 10 µM; 24 h
HCC1569 [1] = assay: cell number relative to DMSO (% of DMSO); higher = more cells (less growth inhibition / toxicity)
Method in brief: (§1)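 H1.0 nuclear intensity or cell number is stated as percent of the plate control, based on the median of replicates, and HCC1569 values were smoothed for positional effects. These came from HCC1569 and TDF cells treated with compounds at 10 µM for 24 h at 37 °C in triplicate, then fixed in 3.7% formaldehyde and stained with a rabbit anti-H1.0 antibody, an AlexaFluor 647 secondary and DAPI.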

TDF [2] = assay: as above
Method in brief: as §1

TDF [3] = assay: H1.0 immunofluorescence intensity relative to DMSO (% of DMSO); higher = stronger H1.0 induction, active = 120 or more
Method in brief: as §1

HCC1569 [4] = assay: H1.0 immunofluorescence intensity relative to DMSO (% of DMSO); higher = stronger H1.0 induction, active = 140 or more
Method in brief: as §1
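Throughout, for H1.0 immunofluorescence intensity relative to DMSO: TDF is a line of transformed human dermal fibroblasts of mesenchymal origin.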
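Throughout, for cell number relative to DMSO: TDF denotes transformed human dermal fibroblasts of mesenchymal origin.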

Row | SMILES | cell number (HCC1569 [1]) | cell number (TDF [2]) | H1.0 immunofluorescence intensity (TDF [3]) | H1.0 immunofluorescence intensity (HCC1569 [4])
1 | CCCCCC=CCC=CCC=CCC=CCCCC(=O)NC(C)CO [(R)-Methandamide] | 107 | 98.1 | 100 (inactive) | 100 (inactive)
2 | CN(C)CCc1ccc(O)cc1.CN(C)CCc1ccc(O)cc1.O=S(=O)(O)O [Hordenine sulfate] | 99.3 | 99.9 | 104 (inactive) | 99.9 (inactive)
3 | O=c1[nH]c2ccccc2n1C1CCN(Cc2ccc(-c3nc4cc5[nH]cnc5cc4nc3-c3ccccc3)cc2)CC1 [Akt Inhibitor VIII, Isozyme-Selective, Akti-1/2] | 75.9 | 81.2 | 105 (inactive) | 131 (inactive)
4 | CCn1cnc2c(Nc3cccc(Cl)c3)nc(NC3CCCCC3N)nc21 (stereo unspecified) | 54 | 13.5 | 141 (active) | 134 (inactive)
5 | Cc1c2ccncc2c(C)c2c1[nH]c1ccccc12 [Ellipticine] | 69.4 ± 8.6 | 39.3 ± 6.6 | 104 (inactive) | 194 (active)
6 | COc1ccc(C(=O)c2c(C)n(CCN3CCOCC3)c3cc(I)ccc23)cc1 | 85.1 | 82.3 | 108 (inactive) | 128 (inactive)
7 | CCCCCC1OC1CC=CCCCCCCCC(=O)O (stereo unspecified) [Leukotoxin B (12,13-EODE)] | 105 | 106 | 96.8 (inactive) | 100 (inactive)
8 | O=C(O)CCCc1ccc(N(CCCl)CCCl)cc1 [Chlorambucil] | 86.2 ± 2.5 | 85.1 ± 7.6 | 97.1 (inactive) | 98.4 (inactive)
9 | Clc1cnc(Oc2ccc(Oc3ncc(Cl)cc3Cl)cc2)c(Cl)c1 | 100 | 109 | 97.1 (inactive) | 99.2 (inactive)
